Assay results published in PubChem BioAssay (NCI).
The panel holds about 83,000 compounds, 20% with a hit somewhere; the sample as a whole holds those more often.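 Single-dose data. Exposure time 48 hours. Values below 10 considered active.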 Unmarked numbers belong to inactive results. Activity calls are given as the source filed them.

What follows are compounds tested on HOP-92 NSCLC (assay: NCI-60 one-dose screen, 48 h (100 = growth as untreated, 0 = no growth, -100 = all killed)). Settings: 10 µM unless noted.
Description: Growth inhibition of the HOP-92 human Non-Small Cell Lung tumor cell line is measured as a screen for anti-cancer activity. Cells are grown in 96 well plates and exposed to the test compound for 48 hours. Compounds are tested at a single concentration, which is 10^-5 M for most compounds. The reported endpoint is percent growth (GI% or GIPRCNT), where numbers from 0 - 100% represent growth inhibition, and numbers from -100% - 0 represent cell death. For example, a value of 40 represents 60% growth inhibition. A value of 0 means no net growth occurred over the course of the experiment. A value of -40 indicates 40% of cells at the beginning of the experiment died by the end of the experiment. A value of -100 means all cells are dead at the end of the experiment.
NCI-60 Human Tumor Cell Lines Screen was performed using the standard one-dose NCI protocol, which is described in more detail at https://dtp.cancer.gov/discovery_development/nci-60/default.htm.
Compounds with GIPRCNT values below 10 were considered active. Activity score was based on GIPRCNT using the following formula: […]
Score is 0 for GIPRCNT values of 100 or above, 50 for GIPRCNT values of 0, and 100 for GIPRCNT values of -100.

Structure (SMILES) | growth
CCCCC(=O)c1ccco1 | 99.9%
COC(C(=O)[C@@H](O)[C@@H](C)O)[C@@H]1Cc2cc3cc(O[C@H]4C[C@@H](O[C@H]5C[C@@H](O)[C@H](O)C(C)O5)[C@H](O)C(C)O4)cc(O)c3c(O)c2C(=O)[C@H]1O[C@H]1C[C@@H](O[C@H]2C[C@@H](O[C@H]3C[C@@H](OC)[C@H](O)C(C)O3)[C@@H](O)C(C)O2)[C@H](O)C(C)O1 (stereo not given in full) | 64.2%
CCCCC(=O)Nc1ncc(Cc2ccc(Cl)cc2)s1 | 69.7%
O=S(=O)(Nc1ccccc1)c1ccc(C2CC3(Cl)C(Cl)=C(Cl)C2(Cl)C3(Cl)Cl)cc1 (stereo not given) | -10.3% (active)
O=C(O)CCCN1C(=O)/C(=C/C(Cl)=C/c2ccccc2)SC1=S | 14.2%
Nc1ncnc2c1N=C(c1ccc3c(c1)OCO3)CC(c1ccc([N+](=O)[O-])cc1)N2 (stereo not given) | 41.9%
COC(=O)[C@]1(C)CCC[C@]2(C)[C@H]3C[C@H]4C(C(C)C)=C[C@]3(CC[C@H]21)[C@H]1[C@@H]4[C@@H](OCCC#N)CC[C@@H]1OCCC#N | 26.2%
Cc1ccc(-c2csc(NC(=O)CN3CCN(c4cc5c(cc4F)c(=O)c(C(=O)O)cn5C4CC4)CC3)n2)cc1 | -16.4% (active)
CCOc1nc(-c2ccccc2)cc2c(O)c(C(=O)NN)[nH]c(=O)c12 | 93.2%
COc1ccc(CC(C#N)c2cc3ccccc3[nH]2)cc1 (stereo not given) | 49.7%
O=C(CCCCC1CCSS1)Nc1ncnc2n[nH]c(-c3ccc(Oc4ccccc4)cc3)c12 (stereo not given) | 97.9%
C1=C(N2CCCC2)CCC1 | 65.8%
O=C1/C(=C/c2ccc(Cl)cc2)COc2ccc(O)c(O)c21 | -5.33% (active)
Clc1ccc(Sc2cnc(-c3ccccc3)o2)cc1 | 86.1%
Cc1ccc(-c2nc(N3CCNCC3)c3oc(-c4ccccc4)nc3n2)cc1 | -25.6% (active)
COc1ccc(N2CCC(=O)NC2=S)cc1 | 125%
CCNc1cc(-c2cccc(OC(F)(F)F)c2)nc2ccc(N3CCCC3)cc12 | -6.27% (active)
CCn1c(=S)sc2c(Nc3ccc(F)cc3)nc(-c3cccnc3)nc21 | 18.4%
COC(=O)/C=C1/SC(=Nc2ccc(C)cc2)N(CCc2c[nH]c3ccc(O)cc23)C1=O | 53.7%
O=C(Nn1c2c(sc1=Nc1ccccc1)C(=O)c1ccccc1C2=O)c1cc2ccc1CCc1ccc(cc1)CC2 | 107%

Structure (SMILES) | growth
CC1(C)CC2=C3C=C[C@@H]4[C@@]5(C)CCC(=O)C(C)(C)[C@@H]5CC[C@@]4(C)[C@]3(C)CC[C@@]2(C(=O)O)CC1=O | 25.8%
O=C1N(Cc2ccccc2Cl)c2ccccc2C12NN=C(c1cccc(Cl)c1)S2 (stereo not given) | -68.3% (active)
O=S(=O)(NCCNc1nccc(-c2c(-c3cccc(F)c3)nc3occn23)n1)c1ccc(Br)cc1 | 74.7%
NC(=O)c1c(NC(=O)c2ccccc2)sc2c1CCC(=O)C2 | -11.5% (active)
CS(=O)(=O)Nc1cc(-c2ccc3ncnc(Nc4ccc5c(cnn5Cc5ccccn5)c4)c3c2)cnc1Cl | 2.29% (active)
C=C(C)[C@@H]1CC[C@]2(C(=O)N3CCN(C)CC3)CC[C@]3(C)[C@H](CC[C@@H]4[C@@]5(C)CC(=C/c6ccncc6)/C(=N/O)C(C)(C)[C@@H]5CC[C@]43C)[C@@H]12 | 56.7%
C=CCc1c(O)c(C(=O)/C=C/c2ccc(Cl)cc2)c(OC)c2ccoc12 | 48.6%
O=S(=O)(Nc1cc(Br)c(O)c2ccccc12)c1ccc(F)cc1 | 47.1%
COc1ccc(-c2cc(-c3ccc(Cl)cc3)c(C#N)c(=O)n2CCCCC(=O)Nc2ccccc2N)cc1 | -3.51% (active)
CNC(=O)c1c(NC(=O)c2ccc(C(F)(F)F)cc2)sc2c1CCC(=O)C2 | -35.8% (active)
COCCn1c(-c2csc(-c3cn(C)c4ccc(OC)cc34)n2)cc2cccnc21 | 67.5%
c1ccc(C2=NN[C@H](c3cn(-c4ccccc4)nc3-c3ccccc3)C2)cc1 | 34.6%
COC1C[C@H](O[C@@H]2C[C@H](O[C@@H]3C[C@H](O[C@@H]4C(=O)c5c(cc6cc(O[C@H]7C[C@@H](O[C@H]8C[C@@H](O)[C@H](O)C(C)O8)[C@H](O)C(C)O7)c(C)c(O)c6c5O)C[C@H]4C(OC)C(=O)[C@@H](O)[C@@H](C)O)OC(C)[C@H]3O)OC(C)[C@@H]2O)OC(C)[C@@H]1O (stereo not given in full) | -12.1% (active)
COC(=O)c1c2c(c(C)[n+]([O-])c1C)C(=O)C=C(NCc1ccc(OC)cc1)C2=O | -35.3% (active)
COc1ccc(-c2nnc(-c3ccc4c(c3)nc(-c3ccncc3)n4C3CCCCC3)o2)cc1 | 44.8%
CCN(CC)c1nc(SCc2ccccc2Cl)ncc1C | 56%
O=C1c2cccc(NCCN=Cc3cc(O)ccc3O)c2C(=O)c2c(NCCN=Cc3cc(O)ccc3O)cccc21 | -25.5% (active)
Cc1nc2ncnc(Cl)c2[nH]1 | 77.7%
Cc1cc(Cl)ccc1Nc1nc(C(F)(F)F)ccc1C(=O)N/N=C/c1ccc([N+](=O)[O-])cc1 | -31.6% (active)
CC1(c2ccccc2O)NN=C(/N=C/c2cccc([N+](=O)[O-])c2)N1C(Cc1c[nH]c2ccccc12)C(=O)O (stereo not given) | 81.2%
